Drawing on ChEMBL document CHEMBL1961873, “Compounds: GSK PKIS; Assays: Nanosyn kinase panel” (2012), this text covers inhibition for 6 compounds.

Values joined by “and” are separate entries in the source; they are usually repeats but may differ in a detail not shown here. Equal entries are not always repeated.

The target in test [1] is Fibroblast growth factor receptor 4 (Homo sapiens) (UniProt P22455). To be noted: at 1 µM.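 Further: reported figure is the averaged percent inhibition of FGFR4, from the GSK PKIS kinase screening panel.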
Sequence of Fibroblast growth factor receptor 4 (Homo sapiens) (P22455 22-802 limits assumed): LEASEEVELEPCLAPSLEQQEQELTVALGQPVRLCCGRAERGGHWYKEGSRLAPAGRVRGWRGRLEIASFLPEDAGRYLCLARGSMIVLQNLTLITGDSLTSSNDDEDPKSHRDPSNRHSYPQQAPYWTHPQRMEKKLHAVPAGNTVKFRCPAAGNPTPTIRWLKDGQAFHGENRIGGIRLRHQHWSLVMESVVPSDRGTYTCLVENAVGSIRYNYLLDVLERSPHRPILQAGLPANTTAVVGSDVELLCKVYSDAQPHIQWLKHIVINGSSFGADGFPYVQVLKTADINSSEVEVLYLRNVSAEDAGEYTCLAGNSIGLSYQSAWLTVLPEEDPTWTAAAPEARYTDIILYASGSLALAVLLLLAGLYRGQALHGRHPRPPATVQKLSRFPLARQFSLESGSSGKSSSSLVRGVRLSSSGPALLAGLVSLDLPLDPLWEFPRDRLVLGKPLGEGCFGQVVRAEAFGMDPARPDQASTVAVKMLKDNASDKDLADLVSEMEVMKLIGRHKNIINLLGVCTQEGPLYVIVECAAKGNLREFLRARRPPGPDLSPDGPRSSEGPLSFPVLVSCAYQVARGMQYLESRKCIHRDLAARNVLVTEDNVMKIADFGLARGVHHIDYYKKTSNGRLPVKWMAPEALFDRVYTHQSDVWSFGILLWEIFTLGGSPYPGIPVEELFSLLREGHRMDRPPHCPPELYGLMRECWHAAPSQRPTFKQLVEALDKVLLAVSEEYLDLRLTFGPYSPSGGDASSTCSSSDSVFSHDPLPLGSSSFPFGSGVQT
The target of test [2] is Tyrosine-protein kinase Fgr (Homo sapiens) (UniProt P09769). The conditions noted are these: at 0.1 µM.
Sequence of Tyrosine-protein kinase Fgr (Homo sapiens) (P09769 2-529 limits assumed): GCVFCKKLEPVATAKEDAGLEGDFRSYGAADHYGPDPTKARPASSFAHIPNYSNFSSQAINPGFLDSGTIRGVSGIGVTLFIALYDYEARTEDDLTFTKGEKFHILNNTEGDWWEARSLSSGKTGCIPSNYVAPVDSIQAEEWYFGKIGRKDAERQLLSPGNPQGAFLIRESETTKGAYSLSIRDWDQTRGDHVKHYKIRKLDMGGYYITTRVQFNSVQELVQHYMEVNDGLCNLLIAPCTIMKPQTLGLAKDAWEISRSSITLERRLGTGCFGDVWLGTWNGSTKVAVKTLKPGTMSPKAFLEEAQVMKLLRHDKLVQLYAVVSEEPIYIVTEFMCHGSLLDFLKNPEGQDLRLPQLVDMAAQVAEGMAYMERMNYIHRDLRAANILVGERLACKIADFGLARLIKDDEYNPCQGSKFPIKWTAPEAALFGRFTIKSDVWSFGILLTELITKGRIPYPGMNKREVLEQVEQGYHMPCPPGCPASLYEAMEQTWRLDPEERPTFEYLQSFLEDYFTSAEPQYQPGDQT
The target is the same in test [3]. The conditions noted are these: at 1 µM.
Test [4] concerns the target Vascular endothelial growth factor receptor 1 (Homo sapiens) (UniProt P17948). To be noted: at 0.1 µM.
Test [5] has the same target. The conditions noted are these: at 1 µM.
In test [6] the target is Receptor-type tyrosine-protein kinase FLT3 (Homo sapiens) (UniProt P36888). The conditions noted are these: at 0.1 µM.
Test [7] has the same target. To be noted: at 1 µM.
For test [8], the system named is T1, Receptor-type tyrosine-protein kinase FLT3 (Homo sapiens), P36888 [D835Y].
T1 sequence (whole entry): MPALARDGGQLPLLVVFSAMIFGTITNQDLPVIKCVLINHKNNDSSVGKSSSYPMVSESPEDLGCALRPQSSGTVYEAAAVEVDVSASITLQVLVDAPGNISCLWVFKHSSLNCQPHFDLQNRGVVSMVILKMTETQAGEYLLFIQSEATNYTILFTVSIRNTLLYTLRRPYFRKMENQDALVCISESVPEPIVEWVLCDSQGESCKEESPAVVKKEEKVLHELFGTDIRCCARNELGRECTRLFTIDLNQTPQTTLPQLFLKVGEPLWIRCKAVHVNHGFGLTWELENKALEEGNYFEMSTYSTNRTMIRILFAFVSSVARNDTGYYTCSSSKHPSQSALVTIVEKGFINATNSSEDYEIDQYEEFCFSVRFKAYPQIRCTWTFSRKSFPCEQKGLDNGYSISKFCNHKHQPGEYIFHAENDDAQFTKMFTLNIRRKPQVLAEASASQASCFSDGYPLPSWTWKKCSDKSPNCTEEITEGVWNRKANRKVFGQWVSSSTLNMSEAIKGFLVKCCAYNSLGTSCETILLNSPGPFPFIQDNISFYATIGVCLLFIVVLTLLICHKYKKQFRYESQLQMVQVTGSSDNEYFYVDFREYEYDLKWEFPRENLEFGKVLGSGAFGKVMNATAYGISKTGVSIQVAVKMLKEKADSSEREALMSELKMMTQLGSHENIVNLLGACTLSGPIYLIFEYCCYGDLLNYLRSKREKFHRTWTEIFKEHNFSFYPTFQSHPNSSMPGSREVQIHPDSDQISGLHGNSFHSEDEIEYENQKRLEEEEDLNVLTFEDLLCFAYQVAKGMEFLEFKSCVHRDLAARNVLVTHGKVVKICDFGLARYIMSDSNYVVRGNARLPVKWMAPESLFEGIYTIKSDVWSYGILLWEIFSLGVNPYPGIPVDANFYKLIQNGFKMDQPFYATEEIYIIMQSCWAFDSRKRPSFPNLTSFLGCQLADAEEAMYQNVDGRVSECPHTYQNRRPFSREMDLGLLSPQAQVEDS
The conditions noted are these: at 0.1 µM.

The target of test [9] is Non-receptor tyrosine-protein kinase TYK2 (Homo sapiens) (UniProt P29597). To be noted: at 1 µM.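 Further: values are mean percent inhibition of TYK2 kinase.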
Sequence of Non-receptor tyrosine-protein kinase TYK2 (Homo sapiens) (P29597 whole entry): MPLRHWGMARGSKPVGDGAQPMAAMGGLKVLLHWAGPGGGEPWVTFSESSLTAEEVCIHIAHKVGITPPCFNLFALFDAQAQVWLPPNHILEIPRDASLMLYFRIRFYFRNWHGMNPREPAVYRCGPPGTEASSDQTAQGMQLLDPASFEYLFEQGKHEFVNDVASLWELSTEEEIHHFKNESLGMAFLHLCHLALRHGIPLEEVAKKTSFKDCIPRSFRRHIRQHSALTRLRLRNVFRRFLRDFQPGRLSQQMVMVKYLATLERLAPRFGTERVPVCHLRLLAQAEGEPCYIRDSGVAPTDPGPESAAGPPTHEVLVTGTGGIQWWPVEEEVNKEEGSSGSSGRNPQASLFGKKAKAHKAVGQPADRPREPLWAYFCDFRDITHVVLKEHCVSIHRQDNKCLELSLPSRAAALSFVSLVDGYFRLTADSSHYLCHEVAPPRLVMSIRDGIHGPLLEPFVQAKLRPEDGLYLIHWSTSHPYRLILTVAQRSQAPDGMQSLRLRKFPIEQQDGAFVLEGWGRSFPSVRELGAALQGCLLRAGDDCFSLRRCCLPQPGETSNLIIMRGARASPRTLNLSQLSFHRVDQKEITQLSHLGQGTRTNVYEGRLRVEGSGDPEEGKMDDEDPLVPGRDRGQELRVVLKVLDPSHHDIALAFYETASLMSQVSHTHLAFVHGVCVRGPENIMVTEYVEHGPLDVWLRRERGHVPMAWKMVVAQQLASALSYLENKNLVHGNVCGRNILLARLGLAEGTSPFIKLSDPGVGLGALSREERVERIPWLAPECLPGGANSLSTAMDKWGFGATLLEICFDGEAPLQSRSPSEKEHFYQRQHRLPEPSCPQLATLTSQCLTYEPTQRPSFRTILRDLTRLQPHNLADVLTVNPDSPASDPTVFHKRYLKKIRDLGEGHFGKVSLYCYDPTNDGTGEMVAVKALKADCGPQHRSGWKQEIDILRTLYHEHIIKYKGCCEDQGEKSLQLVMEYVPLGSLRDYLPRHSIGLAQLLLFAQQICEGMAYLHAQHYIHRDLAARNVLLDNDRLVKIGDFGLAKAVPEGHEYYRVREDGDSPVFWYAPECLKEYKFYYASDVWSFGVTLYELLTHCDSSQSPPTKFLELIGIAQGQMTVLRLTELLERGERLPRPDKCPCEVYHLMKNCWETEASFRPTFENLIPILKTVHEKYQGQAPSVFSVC
For test [10], the target named is T2, Tyrosine-protein kinase receptor TYRO3 (Homo sapiens) (UniProt Q06418).
T2 sequence (whole entry): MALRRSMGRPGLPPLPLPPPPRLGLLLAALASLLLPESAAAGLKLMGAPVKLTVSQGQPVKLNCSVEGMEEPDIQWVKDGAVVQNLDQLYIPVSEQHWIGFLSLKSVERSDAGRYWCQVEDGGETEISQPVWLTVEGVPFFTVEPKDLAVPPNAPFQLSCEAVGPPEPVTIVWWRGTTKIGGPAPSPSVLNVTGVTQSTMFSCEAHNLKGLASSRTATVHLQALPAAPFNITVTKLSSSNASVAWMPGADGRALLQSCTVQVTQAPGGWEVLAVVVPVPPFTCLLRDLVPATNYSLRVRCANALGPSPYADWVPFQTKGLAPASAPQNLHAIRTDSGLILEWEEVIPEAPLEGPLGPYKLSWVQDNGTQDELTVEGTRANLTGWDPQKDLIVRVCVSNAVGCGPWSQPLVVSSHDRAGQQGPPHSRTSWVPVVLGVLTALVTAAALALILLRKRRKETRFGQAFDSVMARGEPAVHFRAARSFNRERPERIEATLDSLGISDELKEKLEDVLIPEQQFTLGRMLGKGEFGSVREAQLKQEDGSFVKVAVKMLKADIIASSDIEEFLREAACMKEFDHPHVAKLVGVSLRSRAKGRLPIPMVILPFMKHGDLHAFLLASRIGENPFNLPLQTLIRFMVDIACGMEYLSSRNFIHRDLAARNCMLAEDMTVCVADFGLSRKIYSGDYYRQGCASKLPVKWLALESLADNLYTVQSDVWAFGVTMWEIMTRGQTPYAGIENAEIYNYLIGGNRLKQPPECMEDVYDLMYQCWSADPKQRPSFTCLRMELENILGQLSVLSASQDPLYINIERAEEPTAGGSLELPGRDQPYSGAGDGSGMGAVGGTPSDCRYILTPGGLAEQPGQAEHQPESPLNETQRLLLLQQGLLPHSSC
To be noted: at 0.1 µM.

The target in test [11] is T2, Tyrosine-protein kinase receptor TYRO3 (Homo sapiens). The conditions noted are these: at 1 µM.
In test [12] the target is Tyrosine-protein kinase Yes (Homo sapiens) (UniProt P07947). The conditions noted are these: at 0.1 µM.
Sequence of Tyrosine-protein kinase Yes (Homo sapiens) (P07947 2-543 limits assumed): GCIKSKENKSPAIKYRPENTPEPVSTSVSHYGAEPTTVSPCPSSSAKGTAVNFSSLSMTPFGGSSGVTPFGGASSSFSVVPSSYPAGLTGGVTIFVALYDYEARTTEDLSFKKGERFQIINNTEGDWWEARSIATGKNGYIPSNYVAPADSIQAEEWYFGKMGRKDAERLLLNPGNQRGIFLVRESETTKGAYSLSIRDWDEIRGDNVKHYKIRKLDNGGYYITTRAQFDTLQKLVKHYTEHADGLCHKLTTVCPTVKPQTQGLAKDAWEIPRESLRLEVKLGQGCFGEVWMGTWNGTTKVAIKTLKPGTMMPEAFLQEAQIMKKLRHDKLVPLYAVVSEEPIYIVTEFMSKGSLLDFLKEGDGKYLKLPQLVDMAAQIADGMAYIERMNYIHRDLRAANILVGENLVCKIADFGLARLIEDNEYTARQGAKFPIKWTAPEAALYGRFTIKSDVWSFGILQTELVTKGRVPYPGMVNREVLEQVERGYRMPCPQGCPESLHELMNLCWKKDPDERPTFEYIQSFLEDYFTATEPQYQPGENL
Test [13] has the same target. The conditions noted are these: at 1 µM.
The target in test [14] is T3, Tyrosine-protein kinase ZAP-70 (Homo sapiens) (UniProt P43403).
T3 sequence (whole entry): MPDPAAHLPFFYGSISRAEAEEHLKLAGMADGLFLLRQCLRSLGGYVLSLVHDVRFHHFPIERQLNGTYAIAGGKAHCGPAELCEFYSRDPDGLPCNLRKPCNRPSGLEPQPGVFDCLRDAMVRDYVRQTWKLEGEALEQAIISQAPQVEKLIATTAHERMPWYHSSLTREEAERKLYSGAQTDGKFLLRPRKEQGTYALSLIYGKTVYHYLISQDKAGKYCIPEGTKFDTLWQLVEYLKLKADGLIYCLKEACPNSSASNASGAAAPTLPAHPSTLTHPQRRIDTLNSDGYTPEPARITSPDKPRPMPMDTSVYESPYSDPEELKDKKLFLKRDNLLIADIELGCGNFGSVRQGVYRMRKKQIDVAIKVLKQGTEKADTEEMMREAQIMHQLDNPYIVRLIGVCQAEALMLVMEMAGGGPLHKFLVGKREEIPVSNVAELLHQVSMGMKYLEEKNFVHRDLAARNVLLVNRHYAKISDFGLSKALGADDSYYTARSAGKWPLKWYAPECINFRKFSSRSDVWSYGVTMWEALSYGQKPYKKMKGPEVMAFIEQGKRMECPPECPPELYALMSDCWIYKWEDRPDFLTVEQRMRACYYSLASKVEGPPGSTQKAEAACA
To be noted: at 0.1 µM.

Test [15] has as its target T3, Tyrosine-protein kinase ZAP-70 (Homo sapiens). To be noted: at 1 µM.
Test [16] addresses Serine/threonine-protein kinase B-raf (Homo sapiens) (UniProt P15056). The conditions noted are these: at 0.1 µM.
Test [17] has the same target. The conditions noted are these: at 1 µM.
Test [18] concerns Serine/threonine-protein kinase B-raf (Homo sapiens), P15056 [V600E]. The conditions noted are these: at 0.1 µM.
Sequence of Serine/threonine-protein kinase B-raf (Homo sapiens), P15056 [V600E] (P15056 whole entry V600E): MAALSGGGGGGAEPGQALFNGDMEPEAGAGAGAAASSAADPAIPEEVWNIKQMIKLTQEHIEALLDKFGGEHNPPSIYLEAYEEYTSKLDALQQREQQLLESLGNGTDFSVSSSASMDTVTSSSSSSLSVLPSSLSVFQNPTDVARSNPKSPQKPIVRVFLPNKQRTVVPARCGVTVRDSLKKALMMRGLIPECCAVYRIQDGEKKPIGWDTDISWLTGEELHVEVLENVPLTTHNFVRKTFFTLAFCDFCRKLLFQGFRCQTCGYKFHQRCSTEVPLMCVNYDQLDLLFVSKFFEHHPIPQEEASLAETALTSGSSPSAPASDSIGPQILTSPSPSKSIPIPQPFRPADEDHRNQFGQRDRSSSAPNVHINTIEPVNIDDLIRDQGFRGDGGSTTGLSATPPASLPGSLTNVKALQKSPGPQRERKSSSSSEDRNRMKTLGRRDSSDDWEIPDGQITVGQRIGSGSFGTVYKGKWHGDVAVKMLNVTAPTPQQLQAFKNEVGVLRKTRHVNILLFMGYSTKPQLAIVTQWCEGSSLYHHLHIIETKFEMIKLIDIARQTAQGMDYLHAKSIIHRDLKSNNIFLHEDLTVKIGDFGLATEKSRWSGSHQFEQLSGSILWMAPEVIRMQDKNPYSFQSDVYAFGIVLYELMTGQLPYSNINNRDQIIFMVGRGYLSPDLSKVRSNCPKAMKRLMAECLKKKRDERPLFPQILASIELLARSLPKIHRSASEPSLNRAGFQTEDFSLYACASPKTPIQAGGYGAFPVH
The test system is the same in test [19]. The conditions noted are these: at 1 µM.
In test [20] the target is RAF proto-oncogene serine/threonine-protein kinase (Homo sapiens) (UniProt P04049). To be noted: at 0.1 µM.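 Further: values are mean CRAF kinase inhibition from profiling of the GSK Published Kinase Inhibitor Set.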
Sequence of RAF proto-oncogene serine/threonine-protein kinase (Homo sapiens) (P04049 whole entry): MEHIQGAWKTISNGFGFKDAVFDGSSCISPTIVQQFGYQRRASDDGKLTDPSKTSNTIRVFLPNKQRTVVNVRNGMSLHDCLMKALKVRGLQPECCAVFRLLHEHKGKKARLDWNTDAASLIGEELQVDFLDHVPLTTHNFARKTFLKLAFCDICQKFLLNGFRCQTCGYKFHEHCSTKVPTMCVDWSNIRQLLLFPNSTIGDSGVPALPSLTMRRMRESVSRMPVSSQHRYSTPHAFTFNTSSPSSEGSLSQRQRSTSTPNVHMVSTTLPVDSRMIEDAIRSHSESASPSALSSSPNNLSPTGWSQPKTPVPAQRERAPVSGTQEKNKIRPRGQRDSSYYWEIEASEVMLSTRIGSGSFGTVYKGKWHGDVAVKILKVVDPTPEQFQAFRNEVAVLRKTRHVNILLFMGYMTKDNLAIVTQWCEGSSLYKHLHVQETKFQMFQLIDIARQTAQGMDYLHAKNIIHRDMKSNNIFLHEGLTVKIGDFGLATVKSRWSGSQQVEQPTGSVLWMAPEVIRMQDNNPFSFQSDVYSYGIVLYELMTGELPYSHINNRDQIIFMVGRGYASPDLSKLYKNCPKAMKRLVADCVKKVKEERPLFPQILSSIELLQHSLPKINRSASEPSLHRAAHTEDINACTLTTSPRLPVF

Sequence of Serine/threonine-protein kinase B-raf (Homo sapiens) (P15056 whole entry): as the sequence (P15056 whole entry V600E) above, with E600V counted along it

For the compound `CNC(=O)c1sc(-n2cnc3cc(OC)c(OC)cc32)cc1OCc1ccccc1C(F)(F)F`, the inhibition in test [1] was 1.34%; in test [2], 4.08%; in [3], 10.1%; in test [4] it was 1.22%; in test [5], 0.98%; in test [6], 2.13%. Also, the inhibition was 3.19% in test [7]; -3.62% in [8]; -3.45% in [9]; 1.67% in test [10]; 3.54% in test [11]; 3.33% in [12]. Moreover, the inhibition in test [13] is 6.76%; in [14] it was -0.03%; in test [15], -1.04%; in test [16] it was 6.42%; in test [17], 6.14%; in test [18], 4.01%. Besides, the inhibition in [19] is 4.66%; in test [20] it was 1.81%.

On to `c1cnn2ncc(-c3ccnc(NCCCN4CCOCC4)n3)c2c1`, for which the inhibition was determined as 2.53% in [1]; 2.2% in [2]; 0.54% in [3]; 1.65% in test [4]; 0.94% in test [5]; 0.76% in [6]. Besides, the inhibition in [7] was 1.48%; in [8], 0.21%; in test [9], -3.09%; in test [10], 3.23%; in test [11] it was 2.64%; in [12] it was 2.68%. Further, the inhibition came out at 0.1% in [13]; 2.13% in test [14]; 2.9% in [15]; 5.35% in test [16]; 7.07% in test [17]; 5.41% in test [18]. Moreover, the inhibition in [19] is 5.03%; in test [20], 2.81%.

`CCCNc1cccc(-n2ncc3c(N/N=C/c4ccncc4)ncnc32)c1`: the inhibition in [1] came out at 3.38%; in test [2] it was 18.9%; in [3], 52%; in test [4], 2.98%; in test [5], 19.7%; in test [6], 4.53%. For the same compound, the inhibition in [7] is 17.6%; in test [8], 7.74%; in test [9] it was 4.3%; in test [10] it was 5.05%; in [11] it was 42.8%; in test [12], 43.1%. Moreover, the inhibition stood at 82.8% in test [13]; 2.44% in test [14]; 3.95% in test [15]; 0% in test [16]; 1.5% in test [17]; 0.21% in test [18]. Besides, the inhibition was 2.86% in test [19] and -0.1% in test [20].

In the case of `CN1CCC(C(=O)Nc2n[nH]c3nc(-c4ccc(O)cc4)c(Br)cc23)CC1`, the inhibition is -2.79% and 2.44% in test [1]; 4.74% and 1.32% in [2]; 4.79% and 3.79% in [3]; -0.55% and 2.25% in test [4]; 1.75% and 2.84% in test [5]; 1.75% and 4.1% in test [6]. The inhibition in [7] was 5.59% and 2.93%; in test [8], -2.26% and 1.33%; in test [9], -0.92% and -0.98%; in [10], 2.21% and 0.67%; in [11], 7.08% and 4.86%; in test [12] it was 4% and 0.88%. Also, the inhibition in test [13] is 10.6% and 3.33%; in [14] it was -0.14% and 0.65%; in [15], 2.21% and 2.11%; in test [16], 9.05% and 4.77%; in test [17], 16% and 14.5%; in test [18], 9.4% and 4.5%. Further, the inhibition in test [19] is 13.8% and 8.76%; in test [20], 13% and -0.38%.

For the compound `Cc1cc(O)cc(C)c1/C=C/c1cncc(C(=O)OC(C)(C)C)c1`, the inhibition was 2.64% in [1]; 8.01% in test [2]; 34% in [3]; 2.02% in [4]; 2.37% in test [5]; 2.32% in test [6]. The inhibition in [7] is 1.9%; in test [8], -1.99%; in [9], -2.24%; in test [10], 3.2%; in [11] it was 4.32%; in test [12], 5.5%. Moreover, the inhibition turned out to be 31.1% in test [13]; 1.34% in [14]; 1.02% in [15]; 4.14% in test [16]; 7.71% in test [17]; 3.83% in test [18]. Besides, the inhibition in test [19] was determined as 6.09%; in [20] it was 3.1%.

With `COc1cc2c(cc1Nc1nc(Nc3cccc(F)c3C(N)=O)c3cc[nH]c3n1)N(C(=O)CN1CCN(C(C)C)CC1)CC2`, the inhibition is 1.15% in [1]; 0.5% in [2]; 0.3% in test [3]; -1.2% in test [4]; 1.09% in test [5]; 1.14% in test [6]. Besides, the inhibition in test [7] was 0.93%; in [8], -4.8%; in test [9] it was -1.21%; in test [10], -0.96%; in test [11], 0.01%; in test [12], 1.54%. The inhibition worked out at 1.04% in test [13]; 2.59% in test [14]; 3.22% in test [15]; 2.3% in test [16]; 7.9% in [17]; 2.2% in test [18]. The inhibition in [19] amounted to 4.6%; in test [20], 0.97%.
